1 compound from PubChem BioAssay (EPA / NIEHS) can be followed below.

What all share (conditions): mRNA level, 48 h; actives raise or lower the signal
Read-out in experiment [1]: Cytochrome P450 (CYP2B6), CYP2B6 (gene 1555)
Nature of the experiment: LTEA_HepaRG_CYP2B6: Life Technologies and Expression Analysis (LTEA) Assay for Cytochrome P450 (CYP2B6) using HepaRG (AID 2283481). The gist of the method: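 CYP2B6 transcript level quantified by qRT-PCR against three housekeeping genes, fitted bidirectionally relative to DMSO. HepaRG cultures received chemicals for 48 h, 8-point half-log series from 100 uM in 0.5% DMSO, duplicate wells, serum-free induction medium.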

Read-out in experiment [2]: Cytochrome P450 2C19 (Homo sapiens) (UniProt P33261)
Description: LTEA_HepaRG_CYP2C19: Life Technologies and Expression Analysis (LTEA) Assay for CYP2C19 using HepaRG (AID 2283482). In short, it runs like this:
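CYP2C19 transcript levels by qRT-PCR, normalized to three housekeeping genes, in HepaRG cells after 48 h chemical exposure. Eight-point half-log series topping at 100 uM, 0.5% DMSO vehicle. Increases and decreases both fitted against DMSO.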

Read-out in the next experiment: CYP2C8 (gene 1558)
Nature of the experiment: LTEA_HepaRG_CYP2C8: Life Technologies and Expression Analysis (LTEA) Assay for CYP2C8 using HepaRG (AID 2283483). In short, it runs like this:
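Differentiated HepaRG cells in serum-free induction medium exposed 48 h in duplicate to 8 half-log concentrations from 100 uM in 0.5% DMSO. CYP2C8 mRNA by qRT-PCR normalized to ACTB, GAPDH, POLR2A; bidirectional fit versus DMSO.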

Read-out in the next experiment: CYP2C9 (gene 1559)
Description: LTEA_HepaRG_CYP2C9: Life Technologies and Expression Analysis (LTEA) Assay for CYP2C9 using HepaRG (AID 2283484). In short, it runs like this:
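Differentiated human HepaRG cells in serum-free induction medium were exposed 48 h to chemicals in 8-point half-log series from 100 uM (0.5% DMSO), in duplicate. CYP2C9 mRNA was measured by qRT-PCR, normalized to ACTB/GAPDH/POLR2A, with bidirectional fitting versus DMSO.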

Read-out in another experiment: CYP2E1 (gene 1571)
Description: LTEA_HepaRG_CYP2E1: Life Technologies and Expression Analysis (LTEA) Assay for CYP2E1 using HepaRG (AID 2283485). The gist of the method:
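HepaRG cells, plated 48 h, then exposed 48 h in serum-free induction medium to eight half-log concentrations from 100 uM in 0.5% DMSO, duplicate. CYP2E1 mRNA by qRT-PCR, normalized to ACTB/GAPDH/POLR2A; bidirectional fit versus DMSO.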

Read-out in the next experiment: CYP4A11 (gene 1579)
Nature of the experiment: LTEA_HepaRG_CYP4A11: Life Technologies and Expression Analysis (LTEA) Assay for CYP4A11 using HepaRG (AID 2283486). In short, it runs like this:
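Readout is CYP4A11 transcript level by qRT-PCR, normalized to three housekeeping genes and fitted bidirectionally against 0.5% DMSO. Human HepaRG cells were treated 48 h, in duplicate, with an 8-point half-log series topping at 100 uM.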

Read-out in experiment [3]: Cytochrome P450 3A4 (Homo sapiens) (UniProt P08684)
Description: LTEA_HepaRG_CYP3A4: Life Technologies and Expression Analysis (LTEA) Assay for CYP3A4 using HepaRG (AID 2283487). In short, it runs like this: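 Differentiated HepaRG cells, plated 48 h, then dosed 48 h in serum-free induction medium with 0.5% DMSO, 8 half-log concentrations up to 100 uM, duplicate. CYP3A4 mRNA by qRT-PCR, normalized to ACTB/GAPDH/POLR2A; bidirectional fit versus DMSO.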

Read-out in experiment [4]: DNA damage-inducible transcript 3 (DDIT3), DDIT3 (gene 1649)
Nature of the experiment: LTEA_HepaRG_DDIT3: Life Technologies and Expression Analysis (LTEA) Assay for DNA damage-inducible transcript 3 (DDIT3) using HepaRG (AID 2283488). In short, it runs like this:
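HepaRG cells, 48 h after plating, exposed 48 h in serum-free induction medium to 8 half-log concentrations up to 100 uM in 0.5% DMSO, in duplicate. DDIT3 mRNA measured by TaqMan qRT-PCR, normalized to ACTB, GAPDH and POLR2A. Fitted bidirectionally against DMSO.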

Read-out in experiment [5]: Pro-epidermal growth factor (Homo sapiens) (UniProt P01133)
Nature of the experiment: LTEA_HepaRG_EGF: Life Technologies and Expression Analysis (LTEA) Assay for Epidermal growth factor (EGF) using HepaRG (AID 2283489). In short, it runs like this: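 EGF transcript measured by Fluidigm TaqMan qRT-PCR with three housekeeping genes for normalization, 48 h after dosing HepaRG cultures in duplicate (top 100 uM, half-log steps, 0.5% DMSO vehicle). Gain or loss relative to DMSO fitted.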

Read-out in experiment [6]: Early growth response protein 1 (EGR1) transcription factor, EGR1 (gene 1958)
Nature of the experiment: LTEA_HepaRG_EGR1: Life Technologies and Expression Analysis (LTEA) Assay for Early growth response protein 1 (EGR1) transcription factor using HepaRG (AID 2283490). The gist of the method:
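Differentiated HepaRG cells in serum-free induction medium exposed 48 hours, duplicate, to 8 half-log concentrations up to 100 uM in 0.5% DMSO. EGR1 mRNA measured by TaqMan qRT-PCR, normalized to ACTB, GAPDH, POLR2A; bidirectional fit versus DMSO.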

Read-out in experiment [7]: Ezrin (EZR), EZR (gene 7430)
Nature of the experiment: LTEA_HepaRG_EZR: Life Technologies and Expression Analysis (LTEA) Assay for Ezrin (EZR) using HepaRG (AID 2283491). The gist of the method: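 EZR transcript levels came from Fluidigm qRT-PCR and were normalized to three housekeeping genes after 48 h chemical exposure of HepaRG cells. Dosing used an 8-point half-log series with a 100 uM top concentration in 0.5% DMSO, tested in duplicate; both directions were fitted versus vehicle.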

Read-out in experiment [8]: Cytochrome P450 3A7 (Homo sapiens) (UniProt P24462)
Description: LTEA_HepaRG_CYP3A7: Life Technologies and Expression Analysis (LTEA) Assay for CYP3A7 using HepaRG (AID 2283492). The gist of the method: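 CYP3A7 transcript measured by qRT-PCR (ACTB, GAPDH, POLR2A normalization) after 48 h chemical exposure of HepaRG cells in duplicate. Eight half-log concentrations, maximum 100 uM, 0.5% DMSO vehicle; bidirectional curve fitting against DMSO baseline.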

Read-out in the next experiment: CYP3A5 (gene 1577)
Nature of the experiment: LTEA_HepaRG_CYP3A5: Life Technologies and Expression Analysis (LTEA) Assay for CYP3A5 using HepaRG (AID 2283493). The gist of the method:
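HepaRG cells, plated 48 h then in serum-free induction medium, dosed in duplicate for 48 h with eight half-log concentrations up to 100 uM in 0.5% DMSO. Gene mRNA by Fluidigm TaqMan qRT-PCR, normalized to ACTB, GAPDH, POLR2A.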

Read-out in experiment [9]: Cytochrome P450 4A22 (Homo sapiens) (UniProt Q5TCH4)
Nature of the experiment: LTEA_HepaRG_CYP4A22: Life Technologies and Expression Analysis (LTEA) Assay for Cytochrome P450 4A22 (CYP4A22) using HepaRG (AID 2283495). In short, it runs like this:
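Gene expression measured by qRT-PCR against three housekeeping genes (ACTB, GAPDH, POLR2A), with gain or loss fitted relative to 0.5% DMSO vehicle. HepaRG cultures received 48 h chemical treatment, top concentration 100 uM, half-log steps, duplicate wells.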

Read-out in experiment [10]: Cytochrome P450 7A1 (Homo sapiens) (UniProt P22680)
Nature of the experiment: LTEA_HepaRG_CYP7A1: Life Technologies and Expression Analysis (LTEA) Assay for Cytochrome P450 7A1 (CYP7A1) using HepaRG (AID 2283496). The gist of the method:
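HepaRG cells plated 48 h, then switched to serum-free induction medium and exposed in duplicate for 48 h to 8-point half-log series from 100 uM in 0.5% DMSO. CYP7A1 mRNA by qRT-PCR (TaqMan), normalized to ACTB/GAPDH/POLR2A; bidirectional fit versus DMSO.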

Read-out in experiment [11]: Glutathione S-Transferase (GSTA2), GSTA2 (gene 2939)
Description: LTEA_HepaRG_GSTA2: Life Technologies and Expression Analysis (LTEA) Assay for Glutathione S-Transferase (GSTA2) using HepaRG (AID 2283497). The gist of the method:
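Differentiated human HepaRG cells were exposed in duplicate for 48 h in serum-free induction medium, 8 points from 100 uM top in half-log steps, 0.5% DMSO. GSTA2 mRNA was measured by TaqMan qRT-PCR, normalized to ACTB, GAPDH and POLR2A; bidirectional fit versus DMSO.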

Read-out in experiment [12]: Glutamate-cysteine ligase catalytic (GCLC), GCLC (gene 2729)
Description: LTEA_HepaRG_GCLC: Life Technologies and Expression Analysis (LTEA) Assay for Glutamate-cysteine ligase catalytic (GCLC) using HepaRG (AID 2283498). The gist of the method:
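Differentiated HepaRG cells exposed 48 h in serum-free induction medium, eight-point half-log series topping at 100 uM in 0.5% DMSO, duplicates. GCLC mRNA by qRT-PCR normalized to ACTB, GAPDH and POLR2A, fitted bidirectionally versus DMSO.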

Read-out in experiment [13]: growth arrest and DNA damage 45 (GADD45G), GADD45G (gene 10912)
Description: LTEA_HepaRG_GADD45G: Life Technologies and Expression Analysis (LTEA) Assay for growth arrest and DNA damage 45 (GADD45G) using HepaRG (AID 2283499). In short, it runs like this: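 GADD45G transcript level by qRT-PCR (housekeeping-normalized: ACTB, GAPDH, POLR2A) after 48 h chemical treatment of a single HepaRG lot in serum-free induction medium; eight-point half-log series up to 100 uM in 0.5% DMSO, duplicates, up- or down-regulation scored.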

Read-out in experiment [14]: Glutamate-cysteine ligase regulatory (GCLM), GCLM (gene 2730)
Nature of the experiment: LTEA_HepaRG_GCLM: Life Technologies and Expression Analysis (LTEA) Assay for Glutamate-cysteine ligase regulatory (GCLM) using HepaRG (AID 2283500). The gist of the method:
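Differentiated HepaRG cells exposed 48 h in serum-free induction medium to eight half-log concentrations up to 100 uM (0.5% DMSO). GCLM mRNA by TaqMan qRT-PCR, normalized to ACTB, GAPDH and POLR2A; bidirectional fit versus DMSO.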

Read-out in experiment [15]: Glutathione S-transferase M3 (GSTM3), GSTM3 (gene 2947)
Nature of the experiment: LTEA_HepaRG_GSTM3: Life Technologies and Expression Analysis (LTEA) Assay for Glutathione S-transferase M3 (GSTM3) using HepaRG (AID 2283501). The gist of the method: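 GSTM3 transcript levels came from Fluidigm TaqMan qRT-PCR normalized to three housekeeping genes, fitted in both directions against DMSO. HepaRG cultures received chemicals for 48 h in serum-free induction medium (0.5% DMSO), 8 half-log concentrations up to 100 uM, duplicate.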

The structures appear in SMILES notation. Activity calls are given as the source filed them. The calls were made as follows: active = hit-call score of the fitted dose curve at least 0.9, where 1 is the maximum; inactive = score below 0.9.

Chain of Cytochrome P450 3A4 (Homo sapiens) (P08684 whole entry, looked up): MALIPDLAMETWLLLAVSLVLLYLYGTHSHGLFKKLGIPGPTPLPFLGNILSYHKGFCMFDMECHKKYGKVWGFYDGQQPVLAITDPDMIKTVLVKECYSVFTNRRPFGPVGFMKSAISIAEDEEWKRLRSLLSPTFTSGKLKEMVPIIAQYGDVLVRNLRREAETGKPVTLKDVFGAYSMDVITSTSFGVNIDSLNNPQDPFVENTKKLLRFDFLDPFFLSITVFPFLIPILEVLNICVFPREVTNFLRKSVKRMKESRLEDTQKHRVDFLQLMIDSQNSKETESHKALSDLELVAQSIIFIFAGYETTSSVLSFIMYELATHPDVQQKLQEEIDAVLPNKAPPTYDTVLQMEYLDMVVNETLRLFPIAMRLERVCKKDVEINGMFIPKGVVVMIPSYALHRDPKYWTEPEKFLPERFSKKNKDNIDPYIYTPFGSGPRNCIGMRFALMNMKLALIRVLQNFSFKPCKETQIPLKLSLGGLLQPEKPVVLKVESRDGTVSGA
Chain of Cytochrome P450 3A7 (Homo sapiens) (P24462 whole entry, looked up): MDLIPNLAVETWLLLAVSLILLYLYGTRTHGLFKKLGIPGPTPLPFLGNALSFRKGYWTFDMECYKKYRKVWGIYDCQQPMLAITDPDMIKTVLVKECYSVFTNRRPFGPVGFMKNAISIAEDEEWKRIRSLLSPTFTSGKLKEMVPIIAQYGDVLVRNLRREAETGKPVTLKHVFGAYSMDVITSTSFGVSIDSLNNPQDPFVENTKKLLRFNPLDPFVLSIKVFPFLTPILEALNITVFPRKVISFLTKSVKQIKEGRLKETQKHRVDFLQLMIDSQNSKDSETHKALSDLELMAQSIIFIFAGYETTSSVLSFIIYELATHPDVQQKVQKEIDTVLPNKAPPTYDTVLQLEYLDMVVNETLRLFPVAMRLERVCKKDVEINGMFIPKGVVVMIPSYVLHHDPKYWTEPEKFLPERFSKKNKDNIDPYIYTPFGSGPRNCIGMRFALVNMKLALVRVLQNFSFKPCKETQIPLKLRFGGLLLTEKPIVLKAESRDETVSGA
Chain of Cytochrome P450 2C19 (Homo sapiens) (P33261 whole entry, looked up): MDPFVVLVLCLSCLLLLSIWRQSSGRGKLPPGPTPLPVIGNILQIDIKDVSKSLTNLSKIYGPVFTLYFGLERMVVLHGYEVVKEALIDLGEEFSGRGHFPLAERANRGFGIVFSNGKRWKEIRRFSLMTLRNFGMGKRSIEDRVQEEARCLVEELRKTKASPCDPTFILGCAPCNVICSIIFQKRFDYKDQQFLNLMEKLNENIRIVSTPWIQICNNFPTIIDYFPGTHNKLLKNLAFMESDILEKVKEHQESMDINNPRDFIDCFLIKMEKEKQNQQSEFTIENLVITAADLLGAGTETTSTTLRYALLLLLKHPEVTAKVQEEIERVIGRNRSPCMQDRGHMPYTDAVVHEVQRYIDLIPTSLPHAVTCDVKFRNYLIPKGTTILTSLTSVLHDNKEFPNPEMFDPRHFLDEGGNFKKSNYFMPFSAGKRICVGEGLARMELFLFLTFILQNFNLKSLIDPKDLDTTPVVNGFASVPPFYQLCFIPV

In general, AC50 refers to the concentration giving half of the maximal activity seen. Regarding `O=C(CCl)c1ccccc1`, the AC50 in experiment [1] is 50 µM (active). For the same compound, the result (in experiment [2]; with CYP2C8 (gene 1558); with CYP2C9 (gene 1559); with CYP2E1 (gene 1571); in the experiment with CYP4A11 (gene 1579); in [3]) was inactive. Moreover, the compound was called inactive (in [4]; in experiment [5]; in experiment [6]; in experiment [7]; in experiment [8]; with CYP3A5 (gene 1577)). Moreover, the compound was classed as inactive in experiment [9], in experiment [10], in experiment [11], in experiment [12], in experiment [13] and in [14]. Moreover, in experiment [15], the compound was classed as inactive.
